This is part of a sample that, as a whole, favours compounds with a hit. Of some 83,000 tested, about 20% had one in any assay.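 A percent growth of 40 corresponds to 60% growth inhibition; 0 means no net growth; -100 means all cells died. Active threshold: below 10.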 Active and inactive are the calls of the source.
Key:
Assay in all cases: NCI-60 one-dose screen, 48 h (100 = growth as untreated, 0 = no growth, -100 = all killed)
Settings in all cases: 10 µM unless noted
NCI-H23 lung = system: NCI-H23 lung
NCI-H226 lung = system: NCI-H226 lung
NCI-H322M lung = system: NCI-H322M lung
HOP-62 NSCLC = system: HOP-62 NSCLC
NCI-H460 lung = system: NCI-H460 lung
HOP-92 NSCLC = system: HOP-92 NSCLC
NCI-H522 lung = system: NCI-H522 lung
A549/ATCC NSCLC = system: A549/ATCC NSCLC
786-0 renal = system: 786-0 renal
COLO 205 colon = system: COLO 205 colon
DU-145 prostate = system: DU-145 prostate
K-562 leukemia = system: K-562 leukemia
MALME-3M melanoma = system: MALME-3M melanoma
MDA-MB-231 breast = system: MDA-MB-231 breast
RXF 393 renal = system: RXF 393 renal
SF-268 CNS = system: SF-268 CNS
SF-295 CNS = system: SF-295 CNS
SF-539 CNS = system: SF-539 CNS
UACC-257 melanoma = system: UACC-257 melanoma
M14 melanoma = system: M14 melanoma

Measured: growth

COc1cc2cc(C(=O)N3C[C@@H](CCl)c4c3cc(OC(=O)N(CCC(=O)N3CCN(C)CC3)C3CCCCC3)c3ccccc43)[nH]c2c(OC)c1OC
active: NCI-H23 lung -86.8% | NCI-H226 lung -11.1% | NCI-H322M lung -28.6% | HOP-62 NSCLC -55.7% | NCI-H460 lung -73.1% | HOP-92 NSCLC -71% | NCI-H522 lung -82% | A549/ATCC NSCLC -24.1% | 786-0 renal -96% | COLO 205 colon -66.7% | DU-145 prostate -73.5% | K-562 leukemia -20.6% | MALME-3M melanoma -97.6% | MDA-MB-231 breast -61.4% | RXF 393 renal -93.3% | SF-268 CNS -41.5% | SF-295 CNS -68.3% | SF-539 CNS -93% | UACC-257 melanoma -78.6% | M14 melanoma -84.5%

O=C(c1ccc(Cl)cc1)C1[C@H](c2ccccc2Cl)[C@@H](c2ccccc2)NC12C(=O)Nc1ccc(Cl)cc12 (stereo not given in full)
active: NCI-H23 lung -70.1% | NCI-H226 lung -86.1% | NCI-H322M lung -22.1% | HOP-62 NSCLC -72.4% | NCI-H460 lung -69.2% | HOP-92 NSCLC -75.6% | NCI-H522 lung -50.6% | A549/ATCC NSCLC -23% | 786-0 renal -54.5% | COLO 205 colon -91.4% | DU-145 prostate -28.5% | K-562 leukemia -45.1% | MALME-3M melanoma -39.5% | MDA-MB-231 breast -96.1% | RXF 393 renal -93.1% | SF-268 CNS -36.6% | SF-295 CNS -85.9% | SF-539 CNS -78.4% | UACC-257 melanoma -15.5% | M14 melanoma -82.9%

O=C(c1ccc(O)cc1)C1[C@H](c2ccc(Cl)cc2)[C@@H](c2ccccc2)NC12C(=O)Nc1ccc(Br)cc12 (stereo not given in full)
inactive: DU-145 prostate 13.4% | UACC-257 melanoma 65.9%
active: NCI-H23 lung -58.7% | NCI-H226 lung -54.7% | NCI-H322M lung -4.19% | HOP-62 NSCLC -28.9% | NCI-H460 lung -45.9% | HOP-92 NSCLC -32.2% | NCI-H522 lung -20.8% | A549/ATCC NSCLC 5.99% | 786-0 renal -52.1% | COLO 205 colon -86.3% | K-562 leukemia -41.7% | MALME-3M melanoma -49% | MDA-MB-231 breast -79.4% | RXF 393 renal -85.9% | SF-268 CNS 3.93% | SF-295 CNS -60.8% | SF-539 CNS -37.5% | M14 melanoma -56.8%

O=C(COc1ccc(/C=C2/C(=O)Nc3ccc(Cl)cc32)cc1)Nc1ccc(Br)cc1
inactive: SF-268 CNS 16.7% | UACC-257 melanoma 15.1%
active: NCI-H23 lung -53.6% | NCI-H226 lung -48.5% | NCI-H322M lung 0.856% | HOP-62 NSCLC -72.6% | NCI-H460 lung -31.6% | HOP-92 NSCLC -48.4% | NCI-H522 lung -35% | A549/ATCC NSCLC -66.2% | 786-0 renal -78.9% | COLO 205 colon 2.47% | DU-145 prostate -9.85% | K-562 leukemia 2.94% | MALME-3M melanoma -41.5% | MDA-MB-231 breast -33.7% | RXF 393 renal -65.7% | SF-295 CNS -59.7% | SF-539 CNS -84.9% | M14 melanoma -2.56%

CCCSc1nnc(-c2sc3nc4ccccc4n3c2C)o1
inactive: NCI-H23 lung 111% | NCI-H226 lung 106% | NCI-H322M lung 102% | HOP-62 NSCLC 132% | NCI-H460 lung 103% | HOP-92 NSCLC 101% | NCI-H522 lung 100% | A549/ATCC NSCLC 99.8% | 786-0 renal 81.5% | COLO 205 colon 131% | DU-145 prostate 103% | K-562 leukemia 97.4% | MALME-3M melanoma 116% | MDA-MB-231 breast 108% | RXF 393 renal 87.3% | SF-268 CNS 115% | SF-295 CNS 105% | SF-539 CNS 108% | UACC-257 melanoma 102% | M14 melanoma 106%

CN(C)C(=O)c1cc(-c2ccc3ncnc(N4CCc5cc(F)c(Cl)cc54)c3c2)cnc1N
inactive: DU-145 prostate 23% | SF-268 CNS 24.2%
active: NCI-H23 lung -18.1% | NCI-H226 lung -25.4% | NCI-H322M lung -64.2% | HOP-62 NSCLC -32.6% | NCI-H460 lung 3.44% | HOP-92 NSCLC -45.7% | NCI-H522 lung -13.4% | A549/ATCC NSCLC -66.9% | 786-0 renal -82.2% | COLO 205 colon -76.5% | K-562 leukemia -21.7% | MALME-3M melanoma -57.7% | MDA-MB-231 breast -49.2% | RXF 393 renal -73.7% | SF-295 CNS -73.1% | SF-539 CNS -73.2% | UACC-257 melanoma 4.11% | M14 melanoma -36.7%

Cc1nn(-c2ccccc2)c2nc(C)n(C(=O)N/N=C/c3ccccc3)c(=O)c12
inactive: NCI-H23 lung 99.7% | NCI-H226 lung 87.5% | NCI-H322M lung 103% | HOP-62 NSCLC 102% | NCI-H460 lung 106% | HOP-92 NSCLC 99.4% | NCI-H522 lung 97.9% | A549/ATCC NSCLC 101% | 786-0 renal 97.1% | COLO 205 colon 118% | DU-145 prostate 114% | K-562 leukemia 95.6% | MALME-3M melanoma 91.5% | MDA-MB-231 breast 91.8% | RXF 393 renal 111% | SF-268 CNS 104% | SF-295 CNS 94.9% | SF-539 CNS 93.8% | UACC-257 melanoma 106% | M14 melanoma 98.5%

Nc1ccc(-c2ccc3ncnc(N4CCc5cc(F)c(Cl)cc54)c3c2)cn1
active: NCI-H322M lung -2.2% | HOP-92 NSCLC 1.25% | 786-0 renal -69.8% | DU-145 prostate 5.3% | MALME-3M melanoma 3.74% | RXF 393 renal -19.2% | SF-295 CNS 7.68%
inactive: NCI-H23 lung 29.4% | NCI-H226 lung 18.4% | HOP-62 NSCLC 37.5% | NCI-H460 lung 25.6% | NCI-H522 lung 15.4% | A549/ATCC NSCLC 14.2% | COLO 205 colon 50% | K-562 leukemia 12.9% | MDA-MB-231 breast 18.4% | SF-268 CNS 24% | SF-539 CNS 24.9% | UACC-257 melanoma 43.1% | M14 melanoma 13.5%

COc1ccc(CCC2NCCc3c(Br)c4c(c(OC)c32)OCO4)cc1 (stereo not given)
inactive: NCI-H226 lung 25.5% | NCI-H322M lung 14.6% | HOP-62 NSCLC 18.1% | HOP-92 NSCLC 15.6% | A549/ATCC NSCLC 24.2% | DU-145 prostate 33.8% | MALME-3M melanoma 23.4% | MDA-MB-231 breast 10.9% | SF-268 CNS 20.3% | UACC-257 melanoma 37.5%
active: NCI-H23 lung -24.7% | NCI-H460 lung 9.1% | NCI-H522 lung 2.33% | 786-0 renal 8.08% | COLO 205 colon -37.5% | K-562 leukemia 6.12% | RXF 393 renal -17.3% | SF-295 CNS 4.87% | SF-539 CNS -39.4% | M14 melanoma -30.7%

CCCCN1C(=O)/C(=C\C(=O)c2cc3ccccc3oc2=O)c2ccccc21
inactive: NCI-H23 lung 79% | NCI-H226 lung 88.5% | NCI-H322M lung 99.4% | HOP-62 NSCLC 92.3% | NCI-H460 lung 86.4% | HOP-92 NSCLC 63.7% | A549/ATCC NSCLC 106% | 786-0 renal 75% | DU-145 prostate 85.8% | MALME-3M melanoma 69% | MDA-MB-231 breast 48.2% | RXF 393 renal 60.1% | SF-268 CNS 87.5% | SF-295 CNS 101% | SF-539 CNS 80.2% | UACC-257 melanoma 105% | M14 melanoma 53.5%
active: NCI-H522 lung -19.9% | COLO 205 colon -20.5% | K-562 leukemia -36.9%

Nc1nnc(CS(=O)(=O)c2ccccc2)s1
inactive: NCI-H23 lung 107% | NCI-H226 lung 121% | NCI-H322M lung 94.6% | HOP-62 NSCLC 102% | NCI-H460 lung 114% | HOP-92 NSCLC 86.5% | NCI-H522 lung 80.8% | A549/ATCC NSCLC 102% | 786-0 renal 108% | COLO 205 colon 117% | DU-145 prostate 113% | K-562 leukemia 98.9% | MALME-3M melanoma 94.1% | MDA-MB-231 breast 102% | RXF 393 renal 172% | SF-268 CNS 105% | SF-295 CNS 99.2% | SF-539 CNS 101% | UACC-257 melanoma 97.1% | M14 melanoma 97.3%

COc1cc(CNC(=O)C[C@H](C)CCC=C(C)C)ccc1OCc1cn(-c2ccccc2Cl)nn1
inactive: NCI-H23 lung 64.5% | NCI-H226 lung 59.7% | NCI-H322M lung 91.3% | HOP-62 NSCLC 79.3% | NCI-H460 lung 78.4% | HOP-92 NSCLC 79.4% | NCI-H522 lung 51.4% | A549/ATCC NSCLC 64.1% | 786-0 renal 87.7% | COLO 205 colon 71.7% | DU-145 prostate 90.1% | K-562 leukemia 44.6% | MALME-3M melanoma 68.2% | MDA-MB-231 breast 72.6% | RXF 393 renal 72.6% | SF-268 CNS 82.4% | SF-295 CNS 56.4% | SF-539 CNS 75.2% | UACC-257 melanoma 60.3% | M14 melanoma 55.9%

Clc1ccc(-c2nc3ccc(-c4nnc(SCc5ccccc5)o4)cc3[nH]2)cc1
inactive: NCI-H23 lung 18.3% | NCI-H226 lung 40.3% | NCI-H322M lung 27.6% | NCI-H460 lung 41.4% | HOP-92 NSCLC 48% | NCI-H522 lung 10.3% | A549/ATCC NSCLC 34.9% | 786-0 renal 24.6% | COLO 205 colon 55.3% | DU-145 prostate 54.9% | K-562 leukemia 36.7% | MALME-3M melanoma 29.4% | SF-268 CNS 60% | UACC-257 melanoma 62.2% | M14 melanoma 67.9%
active: HOP-62 NSCLC 9.18% | MDA-MB-231 breast -11.9% | RXF 393 renal -4.87% | SF-295 CNS -73.4% | SF-539 CNS -28%

Nc1cc(-c2c[nH]c3ccc(Br)cc23)nc2cc(-c3c[nH]c4ccccc34)nn12
active: NCI-H23 lung -68.9% | NCI-H226 lung 3.69% | NCI-H322M lung -18.8% | HOP-62 NSCLC -61.9% | NCI-H460 lung -53.1% | HOP-92 NSCLC -50.8% | NCI-H522 lung -77% | A549/ATCC NSCLC -47.2% | 786-0 renal -68.2% | COLO 205 colon -87% | DU-145 prostate -47.5% | K-562 leukemia 6.16% | MALME-3M melanoma -88.1% | MDA-MB-231 breast -83.3% | RXF 393 renal -76.7% | SF-268 CNS -44.5% | SF-295 CNS -87.6% | SF-539 CNS -93.5% | UACC-257 melanoma -86.9% | M14 melanoma -69.4%

Reference: PubChem BioAssay (NCI)
